This is a sample that favours compounds with a hit; in the whole collection about 2.9% have one here.
POLB inh – qHTS Assay for Inhibitors of DNA Polymerase Beta. hit rate 1.3% among 340,000. Potency, µM (highest dose often 114 µM), inactives show top-dose activity change, negative = inhibition, usual class: inhibitors. Pol beta primer extension/strand displacement, fluorescence kinetic. AID 485314, 2010; also: potency is read from the fitted curve at half-maximal effect; % is scaled to controls: 0 for no effect and ±100 for the full control effect
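Pol beta (10 nM) and compounds were preincubated 15 min at room temperature, then 50 nM substrate (final) started primer extension/strand displacement. Reads were taken at 0 and 10 min; concentration-response data were fitted to a four-parameter Hill equation.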
PI5P4K alpha inh – qHTS for Inhibitors of phosphatidylinositol 5-phosphate 4-kinase (PI5P4K) | Phosphatidylinositol 5-phosphate 4-kinase type-2 alpha (Homo sapiens), P48426 | PI5P4Kalpha enzyme, ADP-Glo luminescence, 60 min; hits give low values | max response, % | hit rate 1.2% among 330,000; active = max response of -50% or lower; inconclusive = between -30% and -50%; inactive = -30% or higher; also: value at the top dose of about 77 µM; % is scaled to controls: 0 for no effect and ±100 for the full control effect
Target sequence (P48426 whole entry, looked up): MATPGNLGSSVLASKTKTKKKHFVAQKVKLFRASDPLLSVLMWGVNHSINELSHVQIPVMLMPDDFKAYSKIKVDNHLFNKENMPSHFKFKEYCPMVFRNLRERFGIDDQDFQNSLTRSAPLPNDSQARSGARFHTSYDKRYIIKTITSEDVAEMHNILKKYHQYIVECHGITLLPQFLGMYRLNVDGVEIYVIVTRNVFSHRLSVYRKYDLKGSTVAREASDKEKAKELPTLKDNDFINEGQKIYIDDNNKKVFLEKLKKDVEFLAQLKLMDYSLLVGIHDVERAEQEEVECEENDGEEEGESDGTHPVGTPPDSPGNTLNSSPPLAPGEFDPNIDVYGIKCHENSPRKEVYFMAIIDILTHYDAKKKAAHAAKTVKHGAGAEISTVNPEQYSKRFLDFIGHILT
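Compounds were pin-transferred onto PI5P4Kalpha and substrate in HEPES pH 7.4 buffer with EGTA, CHAPS and 5% DMSO. ATP (5 microM final) started the reaction, which ran 60 minutes at room temperature before ADP-Glo detection.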
ALOX12 inh – Primary qHTS assay for inhibitors of human arachidonate 12S-lipoxygenase (ALOX12): Round 2. Polyunsaturated fatty acid lipoxygenase ALOX12 (Homo sapiens), P18054. purified 12hLO, xylenol orange hydroperoxide absorbance. Potency, µM (series often up to 108 µM), for the others: at the top dose activity change, negative = inhibition, most hits filed as inhibitors. hit rate 1.1% among 580,000; also: potency is read from the fitted curve at half-maximal effect; % is scaled to controls: 0 for no effect and ±100 for the full control effect
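Purified human 12hLO (150 nM final) in 25 mM Hepes, 0.01% Triton X-100, pH 7.0 was preincubated 15 min at room temperature with compound. Then 40 uM arachidonic acid was added, 30 min. Hydroperoxide was read by Fe-XO absorbance ratio 573/405 nm.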
Pol iota inh – qHTS for Inhibitors of Polymerase Iota. DNA polymerase iota (Homo sapiens), Q9UNA4. Pol iota fluorescent replication assay, 10 min. Potency, µM (series often up to 115 µM), without a hit: at the highest dose activity, negative = inhibition, actives largely listed as inhibitors. hit rate 1% among 390,000. AID 588590, 2011; also: potency is read from the fitted curve at half-maximal effect
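Fluorescent replication assay read twice, at 0 min and 10 min after adding 50 nM (final) substrate. Enzyme (10 nM) and compounds were first incubated 15 min at room temperature; enzyme-free buffer wells were negative controls.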
Pol kappa inh – qHTS for Inhibitors of Polymerase Kappa. DNA polymerase kappa (Homo sapiens), Q9UBT6. Potency, µM (titrated, usually from 107 µM), without a hit: at the top dose activity, negative = inhibition, hits mostly inhibitors. hit rate 0.53% among 400,000. AID 588579, 2011. purified Pol kappa, fluorescent DNA synthesis assay, 10 min; also: potency is read from the fitted curve at half-maximal effect; % is scaled to controls: 0 for no effect and ±100 for the full control effect
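Activity was followed as the change in fluorescence between reads at 0 and 10 min after starting the reaction with 50 nM substrate. Beforehand, 10 nM polymerase had been preincubated with compound for 15 min at room temperature.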
Pol eta inh – qHTS for Inhibitors of Polymerase Eta. DNA polymerase eta (Homo sapiens), Q9Y253. recombinant Pol eta, fluorescent DNA replication assay. Potency, µM (doses to about 114 µM), without a hit: at the highest dose activity change, negative = inhibition, most hits filed as inhibitors. hit rate 1.2% among 390,000. AID 588591, 2011; also: potency is read from the fitted curve at half-maximal effect; % is scaled to controls: 0 for no effect and ±100 for the full control effect
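Pol eta (10 nM) was preincubated with compounds for 15 min at room temperature, after which fluorescent replication substrate (50 nM final) was added to start the reaction. Fluorescence was read kinetically at 0 and 10 min.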
ADP-Glo interf – qHTS for Inhibitors of PI5P4K: ADP-Glo counter assay; shares compounds with PI5P4K alpha inh; ADP-Glo detection counter-screen, luciferase luminescence, no enzyme; Potency, µM (series often up to 76.9 µM), for the others: top-dose activity change, negative = inhibition, most hits filed as inhibitors; 1,100 tested, under 10 active; AID 743285, 2014
* = called active by the depositor; ? = inconclusive; . = no result shown; [ ] = remark or other dose. Unless noted, calls follow the shape of the dose curve; as a rule, active = well fitted curve in the direction sought with a large enough effect; inconclusive = small, poorly fitted or top-dose-only effect, or another doubt; inactive = no such curve, though single readings can be large; an effect the other way counts as inactive or inconclusive.

SMILES	POLB inh	PI5P4K alpha inh	ALOX12 inh	Pol iota inh	Pol kappa inh	Pol eta inh	ADP-Glo interf
CCN=c1scc(-c2ccco2)n1/N=C/c1ccc(O)cc1	?	1	?	13%	-8%	-18%	.
O=c1[nH]c2cc3c(cc2cc1CN(Cc1ccccc1)Cc1nnnn1Cc1ccco1)OCCO3	32µM*	-54*	?	18µM*	?	?	10%
Cc1ncc2n1C(=O)N(C1CCN(Cc3ccc(OC(F)(F)F)cc3)CC1)C2	.	.	48%	.	.	.	.
CCCCCc1ccc(-c2ccc(CCC)cc2)nc1	.	.	11%	.	.	.	.
N=c1oc2ccc3ccccc3c2cc1C(N)=S	-19%	-60*	-30%	53%	?	-17%	-1%
CC(NC(=O)CN1c2cccc3cccc(c23)S1(=O)=O)c1ccc(S(N)(=O)=O)cc1 (centres undefined)	.	-55*	.	28µM*	?	20µM*	2%
O=C(NC1CC1)c1ccc(NC(=O)C2CCC2)cc1	.	-51*	7%	-22%	-10%	-1%	-4%
Cc1nc(CS(=O)(=O)c2ccccc2)cc(N2CCOCC2)n1	13%	-57*	136%	-3%	-5%	-21%	-11%
CCCOc1ccc(NC(=O)Cc2ccc(OC)cc2)c2cccnc12	.	.	-10%	.	.	.	.
O=C(c1cccnc1)N1CCC(n2cc(-c3nc(-c4ccccc4)no3)nn2)CC1	.	.	11%	.	.	.	.
COc1ccc(-c2ocnc2C(=O)Nc2ccc(C)c(Cl)c2)cc1OC	.	.	23%	.	.	.	.
O=C(NCc1ccc(Cl)cc1)c1c[nH]c2cccnc12	.	.	-1%[12.5 µM]	.	.	.	.
CN(C(=O)c1ccc(Br)o1)C1CCS(=O)(=O)C1 (centres undefined)	11%	?	2%	9%	5%	-5%	4%
Cc1nc(NC(=O)c2ccc(Br)o2)ccc1Br	0%	-3	?	8%	3%	5%	.
O=C(Oc1cc2oc(=O)cc(-c3ccccc3)c2cc1Cl)C1CCCCC1	-1%	-88*	23%	-7%	-13%	-18%	-8%
CCOC(=O)C1CCCN(C(=O)C2CC(c3ccc(CC)cc3)CN(C(=O)c3ccoc3)C2)C1 (centres undefined)	.	.	-9%	.	.	.	.
O=C(NC1CC1)C1=C[C@@H](c2c[nH]c3ccccc23)C[C@@H](OCc2ccc(CO)cc2)O1	3%	-51*	?	?	-13%	-2%	-7%
COc1ccc(/C=C(\C#N)C(=O)Nc2cccc3ncccc23)cc1OC	-2%	-1	?	6%	-13%	-6%	.
COc1ccccc1CNc1nc(NCc2ccc(C(C)C)cc2)c2sccc2n1	.	.	?	.	.	.	-5%
N#Cc1ccc(-c2nc3ccc(Br)cn3c2Cc2ccccc2)cc1	.	-9	?	.	.	-17%	.
CCOc1ccccc1-n1c(SCC(=O)Nc2ccccc2C(=O)O)nc2ccccc2c1=O	-7%	-58*	?	9%	-9%	3%	-6%
CCc1ccc(OCc2nc(-c3ccc(-n4cccc4)cc3)no2)cc1	22%	.	0%	-5%	7%	.	.
Fc1cccc(Cc2c(-c3ccco3)nc3ccc(Br)cn23)c1	.	-64*	-114%	.	.	.	-4%
COc1ccc(C(=O)C(C)C(=O)c2ccc(OC)cc2)cc1	.	.	-29%	.	.	.	.
O=C(COC(=O)Cc1ccsc1)Nc1cccc(F)c1	.	-56*	2%	-3%	-9%	-7%	-2%
SMILES	POLB inh	PI5P4K alpha inh	ALOX12 inh	Pol iota inh	Pol kappa inh	Pol eta inh	ADP-Glo interf
COc1cc(OC)cc(-c2nnc(NC(=O)CCS(=O)(=O)c3ccc(C)cc3)o2)c1	.	-50*	-11%	?	-23%	-22%	2%
COC(=O)C1=C(C)N(Cc2ccc(OC)cc2)C(=O)C1	6%	.	5%	?	-3%	3%	.
NC(=O)c1c(NC(=O)c2cc3ccccc3o2)sc2c1CCC2	50µM*	-56*	-1%	?	-32%	?	-14%
O=C(CC1C(=O)NCCN1CC1CCCCC1)NCc1cc(F)ccc1F (centres undefined)	2%	-63*	-4%	59%	2%	-15%	6%
O=S(=O)(Nc1ccc(-c2csc(-c3ccccc3)n2)cc1)c1ccc(F)cc1	?	2	?	-28%	-3%	-18%	.
O=C(CCN1CCc2ccccc2C(c2ccccc2)C1)c1ccc2c(c1)OCCO2 (centres undefined)	1%	-54*	?	?	-8%	-17%	-11%
Nc1nc(Nc2ccccc2)sc1C(=O)c1ccccc1	3%	-65*	-4%	27%	-16%	-1%	4%
NC(=O)c1c(NC(=O)c2ccc([N+](=O)[O-])o2)sc2c1CCCC2	62%	-10	-2%	94%	4%	8%	.
Cn1c(NCc2ccccc2)nc2cc(-c3ccccc3)sc2c1=O	.	1	-3%	.	.	.	.
COc1cc(/C=C/c2ccc3cccc(OC)c3n2)cc(OC)c1OC	.	.	-16%	.	.	.	.
c1csc(-c2nc3ccccn3c2NC2CCCCC2)c1	3%	-4	-19%	44%	-6%	10%	.
CC(NC(=O)c1ccnn1C)C1CCCO1 (centres undefined)	0%	?	-16%	-22%	-1%	-1%	2%
COc1ccc(C(=O)c2sc(Nc3ccccc3F)nc2N)cc1	8%	-81*	?	0%	-6%	-23%	-1%
Cc1cc(NC(=O)CN2CCN(C)CC2)no1	7%	-51*	0%	16%	-2%	-8%	3%
COCc1ccc2oc(C(=O)O)cc2c1	19%	-68*	0%	-16%	-7%	-17%	0%
O=C(NC(C1CC1)C1CC1)c1cc2ccccc2oc1=O	.	.	-5%	.	.	.	.
COc1cccc(C(=O)/C=C/c2ccc(Br)cc2)c1	.	.	-25%	.	.	.	.
COC(=O)/C(C#N)=C/c1ccc(-c2ccc(S(N)(=O)=O)cc2)o1	-19%	?	-11%	37%	-16%	-5%	.
CCCN(C(=O)c1cc(-c2ccco2)nc2ccccc12)c1c(N)n(Cc2ccccc2)c(=O)[nH]c1=O	.	-59*	?	20µM*	-45%	16µM*	-4%
COc1ccc(C(c2c(C)n(C)n(-c3ccccc3)c2=O)c2c(C)n(C)n(-c3ccccc3)c2=O)cc1OC	15%	-2	-2%	?	-3%	-4%	.
CCS(=O)(=O)Nc1ccc(-c2nc3cccnc3s2)cc1	3%	-59*	18%	20%	1%	-10%	-9%
O=S(=O)(Nc1ccc(-c2nc3cccnc3s2)cc1)c1ccc(Cl)s1	-25%	-62*	?	2%	-6%	?	-5%
O=C1NC(=S)N/C1=C/c1ccc2c(c1)OCO2	26%	3	-11%	-24%	-6%	-4%	.

Screening results deposited in PubChem BioAssay by National Center for Advancing Translational Sciences (NCATS).
